Data: PubChem BioAssay
Calls of active or inactive are those of the source.

Key:
[1] = test system: XIP peptide (Xip251-270) binding; experiment: XIP fragment 251-270 binding compounds – biochemical, small-molecule microarray, fluorescence 635/667 nm, 0.1 µg/mL protein, primary screen (AID 1182); conditions: fluorescent protein binding, 635 nm, higher = more signal, called active from +8 up or from −8 down
[2] = test system: XIP peptide (Xip251-270); experiment: compounds binding XIP fragment 251-270 – biochemical, small-molecule microarray, fluorescence 635/667 nm, 0.5 µg/mL protein, primary screen (AID 1183); conditions: fluorescence 635 nm, higher = more signal
[3] = blood-stage malaria parasite viability loss – strain 3D7, DAPI fluorescence, 100 nL, primary screen (AID 1184);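 note: parasites grown inside human red blood cells in medium with human serum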; conditions: P. falciparum 3D7 growth, 3 d, higher = more signal
[4] = target: Homeobox protein Hox-A13 (Mus musculus) (UniProt Q62424); experiment: disruptors of Hoxa13 oligonucleotide interaction – biochemical, fluorescence polarization, labeled oligonucleotide, primary screen (AID 1185); conditions: Hoxa13:DNA binding, 15 min, higher = more signal, called active from +8 up or from −8 down
Sequence of Homeobox protein Hox-A13 (Mus musculus) (Q62424 whole entry, looked up): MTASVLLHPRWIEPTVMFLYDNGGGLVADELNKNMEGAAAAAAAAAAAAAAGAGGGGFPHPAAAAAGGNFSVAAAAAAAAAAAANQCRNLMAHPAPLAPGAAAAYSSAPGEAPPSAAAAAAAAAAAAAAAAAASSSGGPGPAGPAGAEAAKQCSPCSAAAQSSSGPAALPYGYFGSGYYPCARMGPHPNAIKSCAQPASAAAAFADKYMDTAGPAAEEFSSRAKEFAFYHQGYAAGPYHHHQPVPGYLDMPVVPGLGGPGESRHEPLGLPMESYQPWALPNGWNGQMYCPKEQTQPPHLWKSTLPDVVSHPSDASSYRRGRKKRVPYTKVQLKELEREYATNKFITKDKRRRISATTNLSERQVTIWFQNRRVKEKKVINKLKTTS

SMILES	composite z-score [1]	composite z-score [2]	z-score [3]	z-score [4]
CC(CCC(=O)OC[C@H]1O[C@H](C#Cc2ccccc2)C=C[C@@H]1Oc1ccc(C)cc1)=NOC(C)CN1CCCc2nc(C)c(C)cc21 (some centres undefined)	0.687 (inactive)	0.529	-1.9	-3.93 (inactive)
CON=C[C@@H](OC)[C@H](C)C=CCC(=O)OC	-1.44 (inactive)	-0.499	-0.166	-0.326 (inactive)
CCOC(=O)[C@H](Cc1ccccc1)NC(=O)CCC1CC(OC(=O)NCc2cccc3ccccc23)CC2(CCCC(COC(=O)NCCc3ccc(Cl)cc3)O2)O1 (some centres undefined)	0.351 (inactive)	0.568	-1.93	-5.98 (inactive)
CC1(C)O[C@H]2OC([C@H](O)CON3C(=O)c4ccccc4C3=O)[C@H](O)[C@H]2O1 (some centres undefined)	-0.592 (inactive)	0.291	0.696	0.366 (inactive)
COC(=O)[C@H](CCSC)NC(=O)CC=C[C@@H](C)CO	-0.0999 (inactive)	0.334	-0.979	-0.265 (inactive)
O=C1C[C@H](c2ccccc2)[C@H](c2ccc(Br)cc2)O1	-0.112 (inactive)	-0.0581	0.467	-0.403 (inactive)
CON=C(C)CCN1CCc2nc(-c3ccccc3)c(-c3ccccc3)cc2C1	0.257 (inactive)	0.41	-1.38	-2.53 (inactive)
CCN1C(=O)[C@H]2[C@H]3[C@H](O)[C@H](O)CC(=NOC[C@@H](O)[C@H]4O[C@@H]5OC(C)(C)O[C@@H]5[C@H]4O)[C@@H]3CC[C@H]2C1=O	-0.0371 (inactive)	0.33	0.663	0.303 (inactive)
COC(=O)[C@H](C)NC(=O)CCC1CC(OC(=O)NCc2ccc3c(c2)OCO3)CC2(CCCC(COC(=O)NCCC(C)C)O2)O1 (some centres undefined)	1.11 (inactive)	0.106	-0.489	-6.3 (inactive)
CCc1cc2c(nc1CC)CCN(CCC(C)=NOC[C@@H](C)[C@H](OCc1ccccc1)C(C)C)C2	-0.259 (inactive)	-0.125	0.23	-3.53 (inactive)
CCOC(=O)[C@H](Cc1ccccc1)NC(=O)CCC1CC(OC(=O)NCCc2ccc(F)cc2)CC2(CCCC(COC(=O)NCc3cccc(C(F)(F)F)c3)O2)O1 (some centres undefined)	0.966 (inactive)	0.463	-1.9	-3.11 (inactive)
COc1ccc(O[C@H]2C=C[C@@H](c3ccccc3)O[C@@H]2COC(=O)CCC(C)=NOC[C@@H](O)COCc2ccco2)cc1	-0.0073 (inactive)	-0.448	0.048	-5.52 (inactive)
CC(CCC(=O)OC[C@H]1O[C@H](C#Cc2ccccc2)C=C[C@@H]1Oc1ccc(C)cc1)=NOC(C)CN1CCCCc2nc(C)c(C)cc21 (some centres undefined)	-0.185 (inactive)	0.0787	-2.06	-2.02 (inactive)
COCCNC(=O)OCC1CCCC2(CC(OC(=O)NCc3cccc4ccccc34)CC(CCC(=O)N[C@@H](C)C(=O)OC)O2)O1 (some centres undefined)	0.505 (inactive)	0.588	-1.85	-3.88 (inactive)
CC(C)CON=C1[C@H]2CCn3c(=O)n(C)c(=O)n3[C@H]2[C@H](O)[C@@H]2O[C@H]12	-0.12 (inactive)	0.245	1.43	0.322 (inactive)
C#CCCCON=C1C[C@@H](O)[C@@H](O)[C@@H]2[C@@H]3C(=O)N(C4CCCCC4)C(=O)[C@@H]3CC[C@@H]12	0.481 (inactive)	0.0169	0.204	-4.64 (inactive)
CON=C(C)CCC(=O)OC[C@H]1O[C@H](C#Cc2ccccc2)C=C[C@@H]1Oc1ccc(C)cc1	0.177 (inactive)	0.627	-0.306	-4.45 (inactive)
COC(=O)[C@H](Cc1ccccc1)NC(=O)[C@@H](C)CO	-0.285 (inactive)	-0.9	-1.23	1.16 (inactive)
CCCC[C@H]1CN2[C@@H](CC[C@@H](C)[C@@H]2c2ccc(Br)cc2)C(=O)O1	0.977 (inactive)	0.476	-0.278	-3.59 (inactive)
COC(=O)[C@H](C)NC(=O)CCC1CC(OC(=O)NCc2cccc3ccccc23)CC2(CCCC(COC(=O)NCCc3ccccc3OC)O2)O1 (some centres undefined)	-0.0645 (inactive)	0.384	-1.47	-4.27 (inactive)
C=CC[C@@H]1C=C[C@H](ON=C(C)CCN2CCCc3nc(C)c(C)cc32)[C@@H](CO)O1	1.59 (inactive)	0.241	-2.16	-7.32 (inactive)
COC(=O)[C@@H]1CC[C@H](C)[C@@H](c2ccc(Br)cc2)N1C(=O)C(F)(F)F	0.0945 (inactive)	-0.635	-0.541	-0.733 (inactive)
CCc1cc2c(nc1CC)CCN(CCC(C)=NO[C@@H]1O[C@H](COC(C)=O)[C@@H](OC(C)=O)[C@H](OC(C)=O)[C@H]1OC(C)=O)C2	2.93 (inactive)	0.719	-1.62	-4.79 (inactive)

SMILES	composite z-score [1]	composite z-score [2]	z-score [3]	z-score [4]
CC(CCN1CCCc2nc(C)c(C)cc21)=NOC[C@@H](C)[C@H](OCc1ccccc1)C(C)C	-0.563 (inactive)	0.548	-0.342	-3.09 (inactive)
COC(=O)C(C(=O)OC)C1CCCC(=O)C1 (centres undefined)	-0.0977 (inactive)	0.237	-0.468	-0.243 (inactive)
CC(CCN1CCCc2nc(C)c(C)cc21)=NO[C@H](C)c1cn([C@H](CO)Cc2ccccc2)nn1	-0.0325 (inactive)	0.532	-2.52	-7.43 (inactive)
CCCNC(=O)OC[C@H]1O[C@H](CCON=C2C[C@@H](O)[C@@H](O)[C@@H]3[C@@H]4C(=O)N(CC)C(=O)[C@@H]4CC[C@@H]23)C=C[C@@H]1Oc1ccc(OC)cc1	-0.14 (inactive)	0.696	0.497	-7.64 (inactive)
COC(=O)[C@H](C)NC(=O)CCC1CC(OC(=O)NCCc2ccc(F)cc2)CC2(CCCC(COC(=O)NCCOc3ccccc3)O2)O1 (some centres undefined)	2.99 (inactive)	0.536	-1.84	-1.1 (inactive)
O=C1[C@H]2[C@H]3[C@H](O)[C@H](O)CC(=NO[C@@H]4O[C@H](CO)[C@@H](O)[C@H](O)[C@H]4O)[C@@H]3CC[C@H]2C(=O)N1C1CCCCC1	-0.25 (inactive)	0.0473	0.0387	0.719 (inactive)
CCN1C(=O)[C@H]2[C@@H]3C(=CC[C@H]2C1=O)C(=O)[C@H]1O[C@H]1[C@H]3O	-0.529 (inactive)	0.568	-1.94	-6.04 (inactive)
CC(C)(C)N1C(=O)[C@H]2[C@@H]3C(=CC[C@H]2C1=O)C(=O)[C@H]1O[C@H]1[C@H]3O	0.139 (inactive)	0.283	-2.38	-5.76 (inactive)
O=C1C=C[C@@H](O)[C@@H]2[C@@H]3C(=O)N(c4cccc(Oc5ccccc5)c4)C(=O)[C@@H]3CC[C@@H]12	-0.0205 (inactive)	0.528	-1.46	-0.827 (inactive)
O=C1C2=CC[C@H]3C(=O)N(C[C@@H]4CCCO4)C(=O)[C@H]3[C@H]2[C@H](O)[C@@H]2O[C@H]12	-0.14 (inactive)	0.39	-0.434	-3.47 (inactive)
CC(=O)OC[C@H]1O[C@@H](ON=C(C)C)[C@H](OC(C)=O)[C@@H](OC(C)=O)[C@@H]1OC(C)=O	-0.0542 (inactive)	-0.245	0.213	-0.383 (inactive)
CC(C)CON=C1C[C@@H](O)[C@@H](O)[C@@H]2[C@@H]3C(=O)N(c4ccc(F)cc4F)C(=O)[C@@H]3CC[C@@H]12	0.681 (inactive)	0.218	-1.66	-0.567 (inactive)
O=C(NN=C1C[C@@H](O)[C@@H](O)[C@@H]2[C@@H]3C(=O)N(Cc4ccccc4)C(=O)[C@@H]3CC[C@H]12)OCc1ccccc1	-0.578 (inactive)	-0.0586	0.892	-0.2 (inactive)
COC(=O)[C@H](C)NC(=O)CCC1CC(OC(=O)NCCc2ccc(F)cc2)CC2(CCCC(COC(=O)NCCc3ccccc3OC)O2)O1 (some centres undefined)	0.784 (inactive)	0.341	-1.26	-6.13 (inactive)
CCCNC(=O)OC[C@H]1O[C@H](CCON=C[C@@H](C)[C@H](OCc2ccccc2)C(C)C)C=C[C@@H]1Oc1ccc(OC)cc1	0.196 (inactive)	-0.267	-0.591	-3.32 (inactive)
O=C1C[C@@H](O)[C@@H](O)[C@@H]2[C@@H]3C(=O)N(C4CCCCC4)C(=O)[C@@H]3CC[C@@H]12	-0.08 (inactive)	0.148	0.922	0.136 (inactive)
COCOc1ccc(Br)cc1C(=O)C=Cc1ccc2c(c1)OCO2	0.268 (inactive)	0.627	-1.42	-0.353 (inactive)
CON(C)C(=O)c1nnc2c(n1)[nH]c1ccccc12	-0.132 (inactive)	0.755	0.763	0.447 (inactive)
CCCCOC(OCCCC)C(O)CSc1ccc2ccccc2c1 (centres undefined)	0.115 (inactive)	0.198	0.609	-3.85 (inactive)
CO[C@@H]1COC(=O)[C@H](COCc2ccccc2)NC(=O)CC=C[C@@H](C)[C@H](OC)COC(=O)[C@@H](C)NC(=O)CC=C[C@H]1C	0.455 (inactive)	0.261	0.591	-1.83 (inactive)
C=C(C)C(=O)OC[C@H]1CN2[C@@H](CC[C@@H](C)[C@@H]2c2ccc(Br)cc2)C(=O)O1	0.414 (inactive)	-0.102	1.05	-2.2 (inactive)
CO[C@@H]1COC(=O)CC=C[C@H](C)[C@H](OC)COC(=O)[C@@H]2CCCN2C(=O)CC=C[C@H]1C	0.233 (inactive)	0.607	-1.52	-1.11 (inactive)
CC(CCN1CCCCc2nc(C)c(C)cc21)=NO[C@@H](C)c1cc(-c2c(C)cc(C)cc2C)no1	0.107 (inactive)	0.0399	-0.143	-2.25 (inactive)
